Sa RN4220 lethal: kills Staphylococcus aureus RN4220 | S. aureus RN4220 growth, OD600, 16 h | inhibition, % (test concentration not listed) | hit rate 0.33% among 330,000 | AID 1259311; in the data active = inhibition above about 85%;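 also: plate controls were untreated cells for no effect and reference antibiotic for full effect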
VHR inh abs: DUSP3 (human) phosphatase inhibition; P51452; recombinant VHR phosphatase, pNPP absorbance; inhibition, % at 13.3 µM; hit rate 0.52% among 290,000; in the data active = inhibition above about 50%
Target sequence (P51452 whole entry, looked up): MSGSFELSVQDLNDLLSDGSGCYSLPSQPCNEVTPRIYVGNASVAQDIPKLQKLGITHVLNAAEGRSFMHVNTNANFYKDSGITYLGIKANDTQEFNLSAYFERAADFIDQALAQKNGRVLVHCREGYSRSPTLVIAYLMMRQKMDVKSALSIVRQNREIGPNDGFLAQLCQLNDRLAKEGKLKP
Sa ugtP lethal: kills S. aureus RN4220 lacking UgtP. growth inhibition, % (no concentration beside the values). hit rate 0.54% among 330,000. S. aureus RN4220 ugtP deletion, OD600 growth, 16 h; in the data active = growth inhibition above about 68%;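 also: plate controls were untreated wells for no effect and antibiotic for full effect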
SSB-PriA inh: blocks PriA binding to SSB C-terminal tail; inhibition, % at 33 µM; hit rate 0.6% among 430,000; AlphaScreen SSBct-PriA binding, biotinylated peptide; in the data active = inhibition mostly above about 37%, no sharp cut-off; inactive = mostly below about 20%;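 also: plate controls were negative control peptide for no effect and reference peptide for full effect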
CCHF vOTU inh-1: blocks the CCHF virus ovarian tumor domain protease; AID 651958; CCHFV vOTU protease, Pep-AMC fluorescence; hit rate 0.55% among 370,000; inhibition, % at 11.5 µM; also: 0% = vehicle wells with enzyme and 100% = no enzyme wells
CCHF vOTU inh-2: CCHFV vOTU protease inhibition, confirmation; AID 686976; shares compounds with CCHF vOTU inh-1; inhibition, % at 11.5 µM; hit rate 17% among 1,900; Recombinant CCHFV vOTU, Pep-AMC fluorescence
The depositor's hits bear a star; x = not tested or not shown. This is a sample that favours compounds with a hit; in the whole collection about 1.5% have one here. Rule as the data show it, unless noted: active = inhibition above about 30%; inactive = the rest.

SMILES	Sa RN4220 lethal	VHR inh abs	Sa ugtP lethal	SSB-PriA inh	CCHF vOTU inh-1	CCHF vOTU inh-2
COc1cccc(-n2nnc(C(N)=O)c2C)c1	x	x	x	19.0	x	x
O=C(Cc1c[nH]c2ccccc12)Nc1ccc(Nc2cccnc2)c(-c2ccc(-c3ccccc3)cc2F)c1	x	x	x	x	30.4*	-24.7
COc1cc(OC)cc(C(=O)NCCOc2ccc3nnc(-c4ccccc4OC)n3n2)c1	x	x	x	-2.0	x	x
Cc1[nH][nH]c(=O)c1C(c1c(C)[nH][nH]c1=O)c1cn(Cc2ccccc2Cl)c2ccccc12	15.0	-5.3	-22.4	12.3	66.2*	-6.8
CCc1nnc(N/N=C/c2cccs2)n1N	x	15.3	x	x	89.2*	-2.9
Cc1cc(NS(C)(=O)=O)c(=O)n(Cc2cccc(C(F)(F)F)c2)c1	x	x	x	x	31.4*	-25.2
COc1cccc(-c2cc(NC=O)c3ncc(-c4cccc(C(=O)N(C)C)c4)n3c2)c1	x	x	x	x	31.4*	-11.1
Oc1ccc(-c2nccc(-c3ccc(Cl)cc3)n2)cc1	12.9	37.1	22.7	-13.2	10.2	x
NNc1nc(-c2ccccc2)cc(-c2ccccc2)n1	8.9	-3.6	3.5	0.7	7.5	x
COc1ccc(/C=C2\SC(=O)N(CCNC(=O)C3=COCCO3)C2=O)cc1	0.0	x	0.1	2.2	35.8*	-5.6
COc1ccccc1NC(=O)N1CCC(CNC(=O)c2ccc(S(=O)(=O)N(C)C)cc2)CC1	x	x	x	-26.0	x	x
CCn1c(=NC(=O)CN2C(=O)CCC2=O)sc2c(C)ccc(OC)c21	x	x	x	4.0	x	x
Cc1noc(C)c1CCC(=O)N1CCC(S(=O)(=O)c2ccc(F)cc2)CC1	x	x	x	-2.0	x	x
O=C(Nc1ccc(F)cc1)c1ccccc1Oc1ccc(C(F)(F)F)cc1[N+](=O)[O-]	-1.2	1.2	-15.2	38.3	30.9*	-4.9
Cc1cc(=O)c2c(o1)C(=O)c1occc1C2=O	x	x	x	5.1	105.5*	47.9*
O=C(Nc1nc(-c2ccc3c(c2)OCCO3)cs1)C1CCCN1S(=O)(=O)c1cccs1 (stereo not given)	x	x	x	-3.0	x	x
CCC(=O)Nc1cc(C)nn1-c1nc(C)c(CC)c(=O)[nH]1	x	x	x	33.0	x	x
CC(C)C(=O)NC(=S)Nc1ccc(S(=O)(=O)N2CCCC2)cc1	-2.8	-6.9	5.1	2.7	-7.0	x
COC(=O)c1cc(C)nc2c1C(=O)C(=O)C=C2N1CCOCC1	-0.4	53.6*	-0.9	-4.8	107.2*	109.3*
COc1ccc(NC(=O)Nc2nc(-c3ccc(Br)cc3)cs2)cc1	x	x	x	-4.0	x	x
COC(=O)c1cc(NS(=O)(=O)c2ccc(N3CCC(C)CC3)c([N+](=O)[O-])c2)cc(C(=O)OC)c1	-10.3	9.1	7.3	56.2*	34.0*	-3.7
O=C(CNCc1ccncc1)Nc1cc(S(=O)(=O)N2CCCCC2)ccc1Cl	3.7	33.3	2.7	-12.3	11.3	x
Cn1nc(CNC(=O)c2nc3ccccc3s2)cc1-c1ccccn1	x	x	x	-16.0	x	x
CCCCOCC1CN(CCCC)S(=O)(=O)c2c(cccc2N(C)S(=O)(=O)c2ccc(C)cc2)O1 (stereo not given)	x	x	x	x	32.2*	-1.5
COc1ccccc1C1CN(c2ccccc2)N=C1c1cccs1 (stereo not given)	-15.0	-18.3	44.2	-66.9	-17.6	x
SMILES	Sa RN4220 lethal	VHR inh abs	Sa ugtP lethal	SSB-PriA inh	CCHF vOTU inh-1	CCHF vOTU inh-2
O=C1OC2(CCN(C(=O)c3ccc(-n4cccc4)cc3)CC2)c2ccccc21	x	x	x	27.0	x	x
O=C1C(O)=C(O)C(=O)c2ccccc21	-2.1	x	2.1	5.0	104.6*	60.0*
Cc1ccccc1CSc1nnc(-c2ccccn2)n1C	5.1	8.5	5.3	-13.2	-13.8	x
CC(C)(C)CC(=O)NC1CCN(c2nccs2)CC1	x	x	x	-2.0	x	x
COc1cc(-c2nc3nc4ccccc4nc3n2CC2CCCO2)cc(OC)c1OC (stereo not given)	x	x	x	0.0	x	x
S=C(Nc1ccc(Cl)cc1)Nc1cccc2cnccc12	-2.1	0.1	-16.1	4.5	57.7*	88.5*
Cc1ccc(NC(N)=Nc2nc(C)cc(C)n2)cc1	x	x	x	11.6	x	x
CCOC(=O)C1CCN(S(=O)(=O)c2cn(C)c(=O)n(C)c2=O)CC1	2.6	37.1	-4.4	0.3	-2.4	x
O=C(NCc1ccc(F)cc1)Nc1nnc([C@@H]2C[C@H](O)[C@@H](CO)O2)s1	x	x	x	x	33.6*	-14.0
O=C(O)c1cccc(Nc2ccncc2[N+](=O)[O-])c1	5.0	x	12.0	-6.8	29.7*	-10.6
Nc1ccc(Br)c2cccnc12	-11.7	18.5	-1.4	33.2	101.4*	0.6
CCNC(=S)N=C(Nc1ccccc1)Nc1nc(C)cc(C)n1	x	x	x	-5.9	x	x
Cc1cc(C(=O)OCC(=O)N2CCOCC2)c2ccccc2n1	0.4	19.4	-0.2	-10.1	33.7*	-13.4
O=C1NC(=O)N(Cc2ccc(F)cc2)C(=O)/C1=C\c1ccc([N+](=O)[O-])s1	x	-7.7	x	24.1	31.8*	22.8
COc1cccc2c1C(=O)c1c(O)c3c(c(O)c1C2=O)C[C@](O)(C(C)=O)C[C@H]3O[C@@H]1C[C@@H](N)[C@@H](O)[C@@H](C)O1	x	x	x	33.3	31.3*	-7.1
O=C1C(=O)N(CCCn2ccnc2)C(c2ccc(Cl)cc2)/C1=C(\O)c1ccc2c(c1)OCCO2 (stereo not given)	-2.2	-14.4	-3.5	x	47.8*	-12.4
CC(C)(C)c1ccc(C(=O)N2CCOC23CCCCC3)cc1	x	x	x	x	33.6*	-15.0
COc1cccc2c1-c1c(O)cccc1C2=O	2.7	13.9	29.6	-24.1	-0.1	x
CC(C)(C)OC(=O)N1CCCC(C(=O)Nc2cccc(C(=O)NCCCCc3ccccc3)c2)C1 (stereo not given)	x	x	x	-1.0	35.0*	-2.6
Cc1ccc(C(=O)CSc2nccn(-c3ccc(C)cc3)c2=O)cc1	x	x	x	-5.0	x	x
Cc1cc(C)cc(OCC(=O)NCC2CCCO2)c1 (stereo not given)	-2.7	42.5	1.7	-5.1	6.7	x
O=C(Cc1ccccc1)Nc1ccc(NC(=O)c2ccccc2)nc1	-5.2	20.4	3.6	-4.5	32.7*	-17.8
